# HP1b binding inh – inhibitors of HP1-beta chromodomain binding to methylated histone tails; AlphaScreen HP1-beta / biotin-H3K9me3 peptide binding; Potency, µM (series often up to 114 µM), actives largely listed as inhibitors; actives 0.56% (n = 390,000); AID 540317; note: nearly all actives have a fitted effect of over 70% in size
#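 HP1-beta protein (50 nM final) preincubated 30 min at room temperature with biotinylated H3(1-18)K9me3 peptide (50 nM) in PBS pH 7.4, 0.01% Tween-20, then compound added for 30 min. AlphaScreen streptavidin donor/nickel chelate acceptor beads (10 ug/mL final), 30 min dark, luminescence read.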
# G9a block – inhibitors of human histone lysine methyltransferase G9a; Q96KQ7; G9a H3K9 monomethylation, AlphaScreen, 2 h; Potency, µM (highest dose often 102 µM), usual class: inhibitors; actives 8.8% (n = 350,000); AID 504332; note: nearly all actives have a fitted effect of over 75% in size
#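 G9a (20 nM) was preincubated 15 min with compound, then reacted 2 h at room temperature with 500 nM biotin-H3K9 peptide and 20 µM SAM. Monomethyl-H3K9 detected by AlphaScreen using anti-H3K9me1 antibody.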
# PLK1 PBD block – inhibitors of human PLK1 polo-box domain binding; Potency, µM, most hits filed as inhibitors; AID 720504; actives 2.8% (n = 360,000); Plk1 PBD binding of FITC phosphopeptide, fluorescence polarization; P53350; note: series mostly up to about 57 µM; nearly all actives have a fitted effect of over 65% in size
# JMJD2A Tudor – inhibitors of human JMJD2A Tudor domain; O75164; AlphaScreen JMJD2A-Tudor / H3K4me3 peptide binding; Potency, µM (titrated, usually from 114 µM), most hits filed as inhibitors; actives 4.4% (n = 390,000); AID 504339; note: nearly all actives have a fitted effect of over 50% in size
# ALOX12 inh – ALOX12 (human) lipoxygenase inhibition; P18054; purified 12hLO, xylenol orange hydroperoxide absorbance; Potency, µM (titrated, usually from 108 µM), hits mostly inhibitors; actives 1.1% (n = 580,000)
#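 Purified human 12hLO at 150 nM in 25 mM Hepes, 0.01% Triton X-100, pH 7.0, preincubated 15 min at room temperature with compound. Reaction started with 40 uM arachidonic acid, 30 min at room temperature. Hydroperoxide measured by Fe-xylenol orange, 573/405 nm absorbance ratio.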
# BAZ2B block – inhibitors of human BAZ2B bromodomain | Q9UIF8 | AlphaScreen BAZ2B-H3K14Ac peptide displacement | Potency, µM (top dose mostly 114 µM), usual class: inhibitors | actives 4.4% (n = 360,000) | AID 504333; note: nearly all actives have a fitted effect of over 60% in size
#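 BAZ2B 50 nM plus b-H3(5-23)K14Ac 50 nM, PBS pH 7.4/0.01% Tween-20, 30 min RT; compound added (max 110 uM), 30 min RT; streptavidin donor/Ni-chelate acceptor beads 10 ug/mL final, 20 min dark; AlphaScreen read.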
# A number is an active result; – = inactive; ? = inconclusive; · = no result given; ! = not confirmed by another sample; [ ] = dose if it differs, or a comment. The list is not random: actives were taken first. Their share in the collection is about 9%. Calls come from the whole dose curve; as a rule, active = well fitted curve in the direction sought with a large enough effect; inconclusive = small, poorly fitted or top-dose-only effect, or another doubt; inactive = no such curve, though single readings can be large; an effect the other way counts as inactive or inconclusive.
SMILES,HP1b binding inh,G9a block,PLK1 PBD block,JMJD2A Tudor,ALOX12 inh,BAZ2B block
CCOC(=O)CCCNC(=O)c1cncc(Br)c1,–,–[12.7 µM],–,–,–,–
Cc1cc(Cl)ccc1NC(=O)CCC(=O)N/N=C1\CCCCC1C (stereo unspecified),·,·,·,·,–,·
COc1cccc(CN2CCNC(=O)C2CC(=O)NCC(N)=O)c1OC (stereo unspecified),·,·,·,·,–,·
O=C(Nc1ccccc1C(=O)OCc1cc(=O)n2ccsc2n1)c1ccc(Cl)cc1,–,–,·,–,–,–
COc1cccc(C(=O)NC(c2ccccc2)C2CCCC2)c1 (stereo unspecified),–,–,10.6µM,22.4µM,–,–
Nc1ccccc1SC/C=C/CSc1ccccc1N,–,11.2µM,11.9µM,–,–,–
Cc1cc(C)c(S(=O)(=O)Nc2ccc[nH]c2=O)c(C)c1,–,8.9µM,–,–,?,–
COc1ccccc1CNC(=O)COc1ccccc1OC,–,–,–,–,–,–
CC(O)(C#CCN1CCOCC1)c1ccccc1 (stereo unspecified),–,40µM,–,–,–,–
O=C(NCc1nc2ccccc2[nH]1)c1cccc(Cl)c1,–,–,·,–,–,–
CCCCN(C(=O)/C=C/c1ccccc1)C1CCS(=O)(=O)C1 (stereo unspecified),–,–,–,–,–,–
NC(=O)CSc1nnc(-c2cc3ccccc3o2)n1Cc1ccccc1,–,?,–,–,–,–
CC(=O)Nc1ccc(NC(=O)CCCCCN2C(=O)c3ccccc3C2=O)cc1,–,–,–,–,–,–
CCc1ccccc1NC(=O)c1ccc([N+](=O)[O-])s1,–,–,–,–,–,–
CCn1c(SCC(=O)c2ccc(OC)cc2)nnc1C(C)NC(=O)c1ccc(OC)cc1 (stereo unspecified),–,45µM,–,–,–,–
CCNC(=O)Nc1nc2ccccc2s1,–,–,–,–,–,–
O=C1c2ccccc2NC(c2ccc(-c3cccc(F)c3)o2)N1O (stereo unspecified),–,–[0.501 µM],·,?,35µM,–
COc1ccc2c(c1)[C@H]1[C@H](CO2)[C@H](c2ccccc2)[C@@]2(C)C(=O)N[C@H](C)C(=O)N12,–,·,–,–,–,·
CC(C)NC(=O)c1ccc2c(c1)N(CC(=O)NC1CCCCC1)C(=O)C(C)(C)O2,–,–,–,–,–,–
COc1ccc(Nc2c3c(nc4ccc(NC(=O)c5cc(Cl)ccc5OC)cc24)CCCC3)cc1OC,–,?,·,?,–,–
COc1ccc(Nc2ccc(N3C(=O)CCC3=O)cc2[N+](=O)[O-])cn1,–,–,–,–,–,–
COc1cc(/C=C2/C(=O)N(c3ccc(C(=O)O)cc3)N=C2C)cc(OC)c1O,?,40µM,–,–,–,?
NC(=O)C1CCN(C(=O)c2ccccc2CCc2ccccc2)CC1,–,·,–,–,–,–
COc1cc(OC)cc(C(=O)/C=C2\Sc3ccccc3N2C)c1,–,·,–,–,–,–
O=C(NC1CCCC1)N[C@@H]1C[C@H](Cn2cc(C3CC3)nn2)[C@@H](O)[C@H]1O,·,·,·,·,22µM,·
SMILES,HP1b binding inh,G9a block,PLK1 PBD block,JMJD2A Tudor,ALOX12 inh,BAZ2B block
O=C1CSC(=S)N1c1ccc(F)c(Cl)c1,–,?,?,–,?,–
CCOC(=O)c1[nH]c(=S)[nH]c1C,–,·,?,5µM,–,·
COc1ccccc1NS(=O)(=O)c1cc(NC(=O)C2CCC2)ccc1N1CCCCC1,–,3.5µM,6µM,?,–,–
CCCCn1nnnc1SCC(=O)Nc1ccc(N(C)C)cc1,–,45µM,–,?,–,–
CCCCOc1ccc(C(=O)NNC(=S)NC(=O)CC)cc1,–,20µM,–,?,·,–
O=C(O)C1CSC(c2coc3ccccc3c2=O)N1 (stereo unspecified),?,?,–,25µM,–,50µM
Cc1cccc(N/N=C/c2ccc(O)c(O)c2O)c1,?,1.1µM,12µM,45µM,–,50µM
Oc1cccnc1SCc1ccccc1,–,–[2.33 µM],–,–,6.3µM,?
O=C(CNC(=O)[C@@H]1Cc2ccccc2CN1)NCc1ccco1,–,71µM,–,–,–,–
O=[N+]([O-])c1ccc(N2CCN(c3ccc(O)cc3)CC2)cn1,?,11.2µM,–,?,?,?
COc1cccc2c(=O)c(SC(F)(F)C(F)C(F)(F)F)c(C)[nH]c12 (stereo unspecified),–,?,–,–,–,–
COc1ccccc1NC(=O)CSc1cn[nH]n1,·,·,·,·,–,·
Cc1cc(C)n(-c2ccc(Oc3ccccc3)c(S(=O)(=O)O)c2)n1,–,?,·,89.1µM,–,–
CC(O)CNc1nc2sc3c(c2c(=O)n1CCc1ccccc1)CCCCC3 (stereo unspecified),?,50µM,–,?,–,?
CCOC(=O)N1CCN(C(=O)CSc2nnc(-c3cc(OC)ccc3OC)o2)CC1,–,?,3.4µM,–[11.4 µM],–,–
CC1(C)Cc2c(sc3[nH]c(=S)[nH]c(=O)c23)CO1,–,·,–,89µM,?,–
CCNC(=S)N1CCN(CC(=O)Nc2ccc(Br)cc2)CC1,–,–,–,–,–,–
Cc1cc(C)cc(OCCN2CCOCC2)c1,?,11µM,–,28µM,?,–
O=C(NCc1ccc(F)cc1)N1CCCCCC1c1nc(-c2cccnc2)no1 (stereo unspecified),·,·,·,·,–,·
CCCN1CCN(C2CCCCC2NS(=O)(=O)c2ccccc2)CC1 (stereo unspecified),–,–,–,–,·,–
Cc1ccc(/C=C/c2onc(C)c2S(=O)(=O)N2CCC(C(=O)Nc3ccccc3C(F)(F)F)CC2)cc1,–,–,·,–,–,–
CCOC(=O)N1CCN(C(=O)CCSc2ccc(C)cc2)CC1,–,–,3.4µM,–[11.4 µM],–,–
Cc1cc(C)nc(SCC(=O)Nc2cccc(S(=O)(=O)N(C)C)c2)n1,–,–,–,–,–,–
Brc1ccc2nc(-c3ccco3)c(Cc3ccccc3)n2c1,·,·,–,·,14µM,·
Cc1ccc(S(=O)(=O)n2nc(C)c(S(=O)(=O)N3CCCCCC3)c2C)cc1C,–,–,·,–,–,–
O=C(Cn1cc(SCc2ccc(F)cc2)c2ccccc21)N1CCOCC1,–,–,–,–,–,–
COc1ccc(-c2cc(C(=O)N3CCN(c4ncccn4)CC3)c3ccccc3n2)c(OC)c1,–,?,–,–,–,–
CCOc1cc(CNc2ccc(S(N)(=O)=O)cc2)ccc1OCC(=O)NC(C)(C)C,–,–,?,–,–,?

# Assay outcomes (PubChem BioAssay)
